Measurements taken from PubChem BioAssay (NCI).
Compounds without any hit were thinned out: in the full panel of roughly 83,000, 20% have a hit.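 How to read the values: 0–100, growth inhibition (40 = 60% inhibited); 0, no net growth; -100 to 0, cell death (-40 = 40% of starting cells died; -100 = all dead).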 Unmarked numbers belong to inactive results. Activity calls are given as the source filed them. The calls were made as follows: active = growth percent below 10; inactive = the rest.

tested on: NCI-H23 lung; assay: NCI-60 one-dose screen, 48 h (100 = growth as untreated, 0 = no growth, -100 = all killed); conditions: 10 µM

| SMILES | growth |
| --- | --- |
| O=C1c2ccccc2CCC1(Br)Br | 28.9% |
| O=C(CNS(=O)(=O)Cc1ccccc1)NNc1ccccc1 | 92.3% |
| COc1ccc(N)c2c1C(=O)c1ccccc1C2=O | 99.6% |
| COc1cc(N)ccc1Nc1c2ccccc2nc2ccccc12 | 91.8% |
| Cc1cc(C)c(N2C(=O)CC(Sc3ccccc3N)C2=O)c(C)c1 (configuration not stated) | 82.6% |
| CCC(=O)Oc1ccc(/C=N/NC(N)=S)nc1 | 26.7% |
| ClCCn1c(CCl)nc2ccc(Cl)cc21 | -17.1% (active) |
| Cc1cc(Cl)ccc1NC(=O)/C(Cl)=C1/Sc2ccccc2NC1=O | 88.4% |
| CCOC(=O)[C@]1(Br)CC[C@@]1(Br)C(=O)OCC | 109% |
| COc1ccc2c(c1)[nH]c1c(/C=C/c3ccccc3)nccc12 | 60.8% |
| N#C/C(=C/N1C(=O)/C(=C/c2ccc([N+](=O)[O-])cc2)SC1=S)c1nc2ccccc2s1 | 89.1% |
| CN(C)CCNc1cccc2sc3ccc(O)cc3c(=O)c12 | 54.6% |
| NCc1c(O)ccc2ccccc12 | 102% |
| O=C1c2cccc3cc([N+](=O)[O-])cc(c23)C(=O)N1CCN1CCCC1 | -21.7% (active) |
| Cc1cc(O)c2c(c1O)C(=O)C13C(=C2O)C(=O)C2C(O)C1C1C(O)C3C(=O)C3=C(O)c4c(O)cc(C)c(O)c4C(=O)C321 (configuration not stated) | 32.3% |
| CC1CCC2(C(=O)O)CCC3(C)C(=CCC4C5(C)CC(O)C(O)C(C)(CO)C5C(O)CC43C)C2C1C (configuration not stated) | 94.6% |
| COc1ccc2oc(-c3ccc(Cl)cc3)c(N3CCN(C)CC3)c2c1 | 73.6% |
| Cc1cc(N=C2C=CC(=[N+](C)C)C=C2)c(N)cc1N | 78.2% |
| O=[N+]([O-])c1cc(S(=O)(=O)Nc2ccccc2)ccc1Cl | 97% |
| O=c1[nH]cc(/C=N\Nc2ccccc2)c(=O)[nH]1 | 89.9% |
| O=C(NC(=S)Nc1ccccn1)c1ccccc1 | 75.7% |

tested on: NCI-H322M lung; assay: as above; conditions: 10 µM

| SMILES | growth [%] |
| --- | --- |
| O=C1c2ccccc2CCC1(Br)Br | 100 |
| O=C(CNS(=O)(=O)Cc1ccccc1)NNc1ccccc1 | 75 |
| COc1ccc(N)c2c1C(=O)c1ccccc1C2=O | 91.1 |
| COc1cc(N)ccc1Nc1c2ccccc2nc2ccccc12 | 83.6 |
| Cc1cc(C)c(N2C(=O)CC(Sc3ccccc3N)C2=O)c(C)c1 (configuration not stated) | 112 |
| CCC(=O)Oc1ccc(/C=N/NC(N)=S)nc1 | 46 |
| ClCCn1c(CCl)nc2ccc(Cl)cc21 | 99.5 |
| Cc1cc(Cl)ccc1NC(=O)/C(Cl)=C1/Sc2ccccc2NC1=O | 102 |
| CCOC(=O)[C@]1(Br)CC[C@@]1(Br)C(=O)OCC | 92.8 |
| COc1ccc2c(c1)[nH]c1c(/C=C/c3ccccc3)nccc12 | 70.5 |
| N#C/C(=C/N1C(=O)/C(=C/c2ccc([N+](=O)[O-])cc2)SC1=S)c1nc2ccccc2s1 | 88.1 |
| CN(C)CCNc1cccc2sc3ccc(O)cc3c(=O)c12 | 59.1 |
| NCc1c(O)ccc2ccccc12 | 96.4 |
| O=C1c2cccc3cc([N+](=O)[O-])cc(c23)C(=O)N1CCN1CCCC1 | 23.7 |
| Cc1cc(O)c2c(c1O)C(=O)C13C(=C2O)C(=O)C2C(O)C1C1C(O)C3C(=O)C3=C(O)c4c(O)cc(C)c(O)c4C(=O)C321 (configuration not stated) | 19.4 |
| CC1CCC2(C(=O)O)CCC3(C)C(=CCC4C5(C)CC(O)C(O)C(C)(CO)C5C(O)CC43C)C2C1C (configuration not stated) | 98.7 |
| COc1ccc2oc(-c3ccc(Cl)cc3)c(N3CCN(C)CC3)c2c1 | 113 |
| Cc1cc(N=C2C=CC(=[N+](C)C)C=C2)c(N)cc1N | 93.7 |
| O=[N+]([O-])c1cc(S(=O)(=O)Nc2ccccc2)ccc1Cl | 90.9 |
| O=c1[nH]cc(/C=N\Nc2ccccc2)c(=O)[nH]1 | 58.1 |
| O=C(NC(=S)Nc1ccccn1)c1ccccc1 | 85.5 |

tested on: HOP-62 NSCLC; assay: as above; conditions: 10 µM

| SMILES | growth |
| --- | --- |
| O=C1c2ccccc2CCC1(Br)Br | 96.5% |
| O=C(CNS(=O)(=O)Cc1ccccc1)NNc1ccccc1 | 46.3% |
| COc1ccc(N)c2c1C(=O)c1ccccc1C2=O | 111% |
| COc1cc(N)ccc1Nc1c2ccccc2nc2ccccc12 | 83.6% |
| Cc1cc(C)c(N2C(=O)CC(Sc3ccccc3N)C2=O)c(C)c1 (configuration not stated) | 70.4% |
| CCC(=O)Oc1ccc(/C=N/NC(N)=S)nc1 | 36.4% |
| Cc1cc(Cl)ccc1NC(=O)/C(Cl)=C1/Sc2ccccc2NC1=O | 91% |
| CCOC(=O)[C@]1(Br)CC[C@@]1(Br)C(=O)OCC | 127% |
| COc1ccc2c(c1)[nH]c1c(/C=C/c3ccccc3)nccc12 | 71.8% |
| N#C/C(=C/N1C(=O)/C(=C/c2ccc([N+](=O)[O-])cc2)SC1=S)c1nc2ccccc2s1 | 82.4% |
| CN(C)CCNc1cccc2sc3ccc(O)cc3c(=O)c12 | 46.2% |
| NCc1c(O)ccc2ccccc12 | 90.7% |
| O=C1c2cccc3cc([N+](=O)[O-])cc(c23)C(=O)N1CCN1CCCC1 | -23.3% (active) |
| Cc1cc(O)c2c(c1O)C(=O)C13C(=C2O)C(=O)C2C(O)C1C1C(O)C3C(=O)C3=C(O)c4c(O)cc(C)c(O)c4C(=O)C321 (configuration not stated) | 3.99% (active) |
| CC1CCC2(C(=O)O)CCC3(C)C(=CCC4C5(C)CC(O)C(O)C(C)(CO)C5C(O)CC43C)C2C1C (configuration not stated) | 111% |
| COc1ccc2oc(-c3ccc(Cl)cc3)c(N3CCN(C)CC3)c2c1 | 51.9% |
| Cc1cc(N=C2C=CC(=[N+](C)C)C=C2)c(N)cc1N | 101% |
| O=[N+]([O-])c1cc(S(=O)(=O)Nc2ccccc2)ccc1Cl | 104% |
| O=c1[nH]cc(/C=N\Nc2ccccc2)c(=O)[nH]1 | 62.7% |
| O=C(NC(=S)Nc1ccccn1)c1ccccc1 | 106% |
